# Structures can show the parent of a compound that is named as a salt. ± gives the standard deviation of the averaged measurements.
# Key:
# Assay in all cases: growth (OD600 after 10 h); higher = more growth (less inhibition)
# [1] = test system: E. coli TESEC Alr+ wild-type control; conditions: compound 0.1 mM; raw OD600 reference: median of DMSO wells 0.241, cell-free background 0.041
# Method: (§1)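 TESEC Mtb Alr E. coli, or the Alr+ wild-type control, in 384-well plates with Prestwick library compounds at 0.1 mM and 1% DMSO, across arabinose induction levels of 1E3 to 1E7 nM. Growth is read as OD600 after 10 h at 37 °C in triplicate biological replicates.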
# [2] = test system: E. coli TESEC Mtb Alr; conditions: compound 0.1 mM
# Method: as §1
# [3] = test system: E. coli TESEC Mtb Asd; conditions: compound 0.1 mM
# Method: (§2)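 TESEC E. coli strains in which the native enzyme is deleted and replaced by arabinose-inducible Mtb Asd, DapB, CysH or TrpD, each grown in its selective medium. Strains were screened against the Prestwick library at 0.1 mM and 1% DMSO in 384-well format at low and high arabinose induction. Growth is read as OD600 after 10 h in triplicate.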
# [4] = test system: E. coli TESEC Mtb DapB; conditions: compound 0.1 mM
# Method: as §2
# [5] = test system: E. coli TESEC Mtb Alr; conditions: compound 0.1 mM; remark: listed apart in the source
# Method: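 TESEC Mtb Alr E. coli (ΔaraC ΔtolC ΔentC Δalr ΔdadX, arabinose-inducible Mtb Alr) or the Alr+ wild-type control strain, grown in defined M9-fructose medium without D-alanine in 96-well plates with Prestwick library compounds at 0.1 mM and 1% DMSO. Low Alr induction is 0.1 µM arabinose and high induction is 10 mM arabinose.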
# [6] = arabinose 1000 nM, raw OD600 reference: median of DMSO wells 0.294, cell-free background 0.041
# [7] = arabinose 10000 nM, raw OD600 reference: median of DMSO wells 0.264, cell-free background 0.041
# [8] = arabinose 100000 nM, raw OD600 reference: median of DMSO wells 0.201, cell-free background 0.041
# [9] = arabinose 1000000 nM, raw OD600 reference: median of DMSO wells 0.193, cell-free background 0.041
# [10] = arabinose 10000000 nM, raw OD600 reference: median of DMSO wells 0.146, cell-free background 0.041
# [11] = arabinose induction (level): High, raw OD600 reference: median of DMSO wells 0.331, cell-free background 0.041
# [12] = arabinose induction (level): Low, raw OD600 reference: median of DMSO wells 0.417, cell-free background 0.041
# [13] = arabinose induction (level): High, raw OD600 reference: median of DMSO wells […], cell-free background 0.041
# [14] = arabinose induction (level): Low, raw OD600 reference: median of DMSO wells 0.227, cell-free background 0.041
# [15] = arabinose 100 nM, raw OD600 reference: median of DMSO wells 0.413, cell-free background 0.052
# [16] = arabinose 10000000 nM, raw OD600 reference: median of DMSO wells […], cell-free background 0.052
smiles,measurement,setting,value
CC/C(=C(/CC)c1ccc(O)cc1)c1ccc(O)cc1 [Diethylstilbestrol],growth,[1],0.0422 ± 0.0023
same,growth,[2]; [6],0.04 ± 0.0015
same,growth,[2]; [7],0.0413 ± 0.0044
same,growth,[2]; [8],0.0436 ± 0.0041
same,growth,[2]; [9],0.0394 ± 0.00096
same,growth,[2]; [10],0.0457 ± 0.0042
same,growth,[3]; [11],0.169 ± 0.011
same,growth,[3]; [12],0.0743 ± 0.016
same,growth,[4]; [13],0.171 ± 0.013
same,growth,[4]; [14],0.198 ± 0.012
same,growth,[5]; [15],0.0551 ± 0.0059
same,growth,[5]; [16],0.0557 ± 0.0043
CCOC(=O)[C@@](C)(N)Cc1ccc(O)c(O)c1 [Methyldopate hydrochloride],growth,[1],0.106 ± 0.0036
same,growth,[2]; [6],0.159 ± 0.008
same,growth,[2]; [7],0.185 ± 0.011
same,growth,[2]; [8],0.116 ± 0.0072
same,growth,[2]; [9],0.0901 ± 0.0019
same,growth,[2]; [10],0.116 ± 0.0018
same,growth,[3]; [11],0.163 ± 0.024
same,growth,[3]; [12],0.276 ± 0.13
same,growth,[4]; [13],0.155 ± 0.01
same,growth,[4]; [14],0.152 ± 0.016
same,growth,[5]; [15],0.405 ± 0.021
same,growth,[5]; [16],0.339 ± 0.022
NS(=O)(=O)c1cc2c(cc1Cl)N=C(CSCc1ccccc1)NS2(=O)=O [Benzthiazide],growth,[1],0.241 ± 0.008
same,growth,[2]; [6],0.292 ± 0.023
same,growth,[2]; [7],0.254 ± 0.0055
same,growth,[2]; [8],0.171 ± 0.017
same,growth,[2]; [9],0.169 ± 0.0062
same,growth,[2]; [10],0.132 ± 0.0022
same,growth,[3]; [11],0.286 ± 0.026
same,growth,[3]; [12],0.487 ± 0.025
same,growth,[4]; [13],0.194 ± 0.016
same,growth,[4]; [14],0.21 ± 0.012
same,growth,[5]; [15],0.405 ± 0.0095
same,growth,[5]; [16],0.3136 ± 0.0011
CC[C@H]1OC(=O)[C@H](C)[C@@H](O[C@H]2C[C@@](C)(OC)[C@@H](O)[C@H](C)O2)[C@H](C)[C@@H](O[C@@H]2O[C@H](C)C[C@H](N(C)C)[C@H]2O)[C@](C)(O)C[C@@H](C)/C(=N\OCOCCOC)[C@H](C)[C@@H](O)[C@]1(C)O [Roxithromycin],growth,[1],0.0423 ± 0.0011
same,growth,[2]; [6],0.0412 ± 0.00062
same,growth,[2]; [7],0.04067 ± 0.00015
same,growth,[2]; [8],0.0421 ± 0.0001
same,growth,[2]; [9],0.04023 ± 0.00015
same,growth,[2]; [10],0.0439 ± 0.002
same,growth,[3]; [11],0.0582 ± 0.0066
same,growth,[3]; [12],0.205 ± 0.25
same,growth,[4]; [13],0.0507 ± 0.0027
same,growth,[4]; [14],0.0505 ± 0.00097
same,growth,[5]; [15],0.0564 ± 0.0015
same,growth,[5]; [16],0.0513 ± 0.00036
CCN(CC)CCNC(=O)c1cc(S(C)(=O)=O)ccc1OC [Tiapride hydrochloride],growth,[1],0.249 ± 0.0035
same,growth,[2]; [6],0.295 ± 0.01
same,growth,[2]; [7],0.263 ± 0.0064
same,growth,[2]; [8],0.213 ± 0.016
same,growth,[2]; [9],0.184 ± 0.0024
same,growth,[2]; [10],0.149 ± 0.0067
same,growth,[3]; [11],0.295 ± 0.057
same,growth,[3]; [12],0.422 ± 0.045
same,growth,[4]; [13],0.183 ± 0.023
same,growth,[4]; [14],0.218 ± 0.035
same,growth,[5]; [15],0.422 ± 0.011
same,growth,[5]; [16],0.361 ± 0.013
COc1ccc2[nH]c([S+]([O-])Cc3ncc(C)c(OC)c3C)nc2c1 (stereo unspecified) [Omeprazole],growth,[1],0.19 ± 0.0022
same,growth,[2]; [6],0.232 ± 0.0033
same,growth,[2]; [7],0.2749 ± 0.0018
same,growth,[2]; [8],0.168 ± 0.011
same,growth,[2]; [9],0.122 ± 0.0034
same,growth,[2]; [10],0.131 ± 0.0049
same,growth,[3]; [11],0.298 ± 0.04
same,growth,[3]; [12],0.388 ± 0.025
same,growth,[4]; [13],0.167 ± 0.0081
same,growth,[4]; [14],0.1748 ± 0.0014
same,growth,[5]; [15],0.399 ± 0.016
same,growth,[5]; [16],0.263 ± 0.018
Cc1ccc(-c2cc(C(F)(F)F)nn2-c2ccc(S(N)(=O)=O)cc2)cc1 [Celecoxib],growth,[1],0.0401 ± 0.00046
same,growth,[2]; [6],0.041 ± 0.0023
same,growth,[2]; [7],0.0401 ± 0.00091
same,growth,[2]; [8],0.0415 ± 0.0019
same,growth,[2]; [9],0.0418 ± 0.0037
same,growth,[2]; [10],0.04133 ± 0.00035
same,growth,[3]; [11],0.04733 ± 0.00047
same,growth,[3]; [12],0.0479 ± 0.00085
same,growth,[4]; [13],0.0473 ± 0.00055
same,growth,[4]; [14],0.0486 ± 0.0019
same,growth,[5]; [15],0.308 ± 0.021
same,growth,[5]; [16],0.0533 ± 0.0036
CS(=O)(=O)c1ccc(C2=C(c3ccccc3)C(=O)OC2)cc1 [Rofecoxib],growth,[1],0.182 ± 0.012
same,growth,[2]; [6],0.2483 ± 0.0006
same,growth,[2]; [7],0.242 ± 0.019
same,growth,[2]; [8],0.184 ± 0.037
same,growth,[2]; [9],0.151 ± 0.008
same,growth,[2]; [10],0.144 ± 0.011
same,growth,[3]; [11],0.336 ± 0.1
same,growth,[3]; [12],0.362 ± 0.097
same,growth,[4]; [13],0.205 ± 0.0062
same,growth,[4]; [14],0.213 ± 0.009
same,growth,[5]; [15],0.409 ± 0.015
same,growth,[5]; [16],0.302 ± 0.041

# Reference: the supplement of paper PMC9262897, “Low-cost anti-mycobacterial drug discovery using engineered E. coli” (Nature Communications, 2022)
